Assay results: PubChem BioAssay (NCI)
Values joined by “and” are separate entries in the source; they are usually repeats but may differ in a detail not shown here. Equal entries are not always repeated. This is part of a sample that, as a whole, favours compounds with a hit. Of some 83,000 tested, about 20% had one in any assay.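 Note: values are percent growth. 100 is the growth of untreated cells, values between 100 and 0 indicate rising inhibition; between -100 and 0 indicates cell death.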 Active and inactive are the calls of the source. How the source made its calls: active means growth percent below 10; inactive means the rest.

test system: OVCAR-5 ovarian; assay: NCI-60 one-dose screen, 48 h (100 = growth as untreated, 0 = no growth, -100 = all killed); details: 10 µM unless noted

| SMILES | growth |
| --- | --- |
| CCc1cc(C)cc(O)c1 | 106% (inactive) |
| NN1CCOC(c2ccccc2)C1 (stereo not drawn) | 97.1% (inactive) |
| ClCCOCCOc1ccc(C2CCCCC2)cc1 | 95.4% (inactive) |
| O=c1n(CC2CO2)c(=O)n(CC2CO2)c(=O)n1CC1CO1 (stereo not drawn) | 108% (inactive) |
| Cc1ccc(S(=O)(=O)c2ccccc2)cc1 | 80.1% (inactive) |
| O=C(/C=C/c1ccccc1)c1ccccc1 | 98.4% (inactive) |
| Cc1cc(-c2ccc(N=Nc3ccc4c(S(=O)(=O)O)cc(S(=O)(=O)O)c(N)c4c3O)c(C)c2)ccc1N=Nc1ccc2c(S(=O)(=O)O)cc(S(=O)(=O)O)c(N)c2c1O | 90.2% (inactive) |
| c1ccc(CNCCNCc2ccccc2)cc1 | 102% (inactive) |
| Cc1cc2ccccc2cn1 | 107% (inactive) |
| OC1COC(OCc2ccccc2)C(O)C1O (stereo not drawn) | 99.1% (inactive) |
| CCCCCCCCCCCCCCCc1ccc(N)c(OC2OC(CO)C(O)C(O)C2O)c1 (stereo not drawn) | 65.8% (inactive) |
| O=C(O)CCCl | 99.1% (inactive) |
| C#CCOC(=O)Nc1ccccc1 | 95.8% (inactive) |
| CC(C)C(C)(C)c1ccc(O)cc1 | 106% (inactive) |
| Cc1cc(-c2cc(C)c(O)c(C)c2)cc(C)c1O | 95.6% (inactive) |
| CC1(C)COC(=S)N1 | 93.4% (inactive) |
| CCOC(=O)c1c(C)cc(=O)oc1C | 101% (inactive) |
| CC[C@H](CC[C@@H](C)[C@H]1CC[C@H]2[C@@H]3CC=C4C[C@@H](O)CC[C@]4(C)[C@H]3CC[C@]12C)C(C)C | 45.2% (inactive) and 103% (inactive) |
| CN1CNC(=O)NC1 | 112% (inactive) and 111% (inactive) |

| SMILES | growth |
| --- | --- |
| CC1CCC2(OC1)OC1CC3C4CC=C5CC(O)CCC5(C)C4CCC3(C)C1C2C (stereo not drawn) | 114% (inactive) |
| COc1cc(C(O)C2C(=O)OCC2C2(c3ccc4c(c3)OCO4)SCCCS2)cc(OC)c1OC (stereo not drawn) | 97.2% (inactive) |
| Nc1nc(N)c2[nH]cnc2n1 | 90.3% (inactive) |
| Cn1cnc([N+](=O)[O-])c1Sc1ncn[nH]1 | 116% (inactive) |
| O=c1[nH]cnc2c1ncn2C1OC(CO)C(O)C1O (stereo not drawn) | 116% (inactive) and 114% (inactive) and 96.5% (inactive) |
| CC(=O)OCC1OC(OC(C)=O)C(OC(C)=O)C(OC(C)=O)C1OC(C)=O (stereo not drawn) | 101% (inactive) and 112% (inactive) |
| O=C1c2c(O)ccc(O)c2C(=O)c2c(NCCNCCO)ccc(NCCNCCO)c21 | -15.1% (active) and -78.6% (active) |
| c1ccc(-c2nc3ccccc3s2)cc1 | 84.1% (inactive) |
| CCCCCCCCCCCCCCCCC(C(=O)O)C(O)(CC(=O)O)C(=O)O (stereo not drawn) | 109% (inactive) and -56.6% (active) |
| Nc1cc(N)c(N)cc1N | -9.01% (active) |
| O=[N+]([O-])c1cccc(SSc2cccc([N+](=O)[O-])c2)c1 | 104% (inactive) |
| Oc1ccc(Cc2ccccc2Cl)c(O)c1 | 97.3% (inactive) |
| OCCN1CCCCCCC1 | 109% (inactive) |
| CC1CCC(C(C)C)C(NNC(N)=O)C1 (stereo not drawn) | 131% (inactive) |
| Fc1ccc([I+]c2ccc(F)cc2)cc1 | 92.9% (inactive) |
| CC1=C/C(O)CC(=O)Cc2nc(co2)C(=O)N2CCC=C2C(=O)OC(C(C)C)C(C)/C=C\C(=O)NC/C=C\1 (stereo not drawn) | 94.8% (inactive) |
| COc1ccc2cc1Oc1ccc(cc1)C[C@H]1c3cc(c(OC)cc3CCN1C)Oc1c(OC)c(OC)cc3c1[C@H](C2)N(C)CC3 | 72.3% (inactive) |
| O=C1OC(c2ccccc2)=N/C1=C\c1ccccc1 | 105% (inactive) |
| COc1ccc(Nc2ccc3ccccc3c2)cc1 | 97.4% (inactive) |
